Out of some 220,000 compounds screened, about 2,600 (1.2%) were called active.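 Rule for the calls: active = activation above the mean of all tested compounds plus 3 SD, set per screening run (cut at about 8.8% in these data); inactive = the rest.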 What follows is part of a selection rich in actives, with near analogues and random picks from the rest.

The target in this test is Wee1-like protein kinase (Homo sapiens) (UniProt P30291). Briefly: compounds stabilizing Wee1-luciferase fusion – cell-based, HeLa, Wee1K328M-luciferase, luminescence, primary screen (AID 1321).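 Note: cells exposed to compound for 20 h before luminescence read; 0% = DMSO alone and 100% = MG132 at 30 µM.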 The following applies: HeLa Luc-Wee1K328M stability, at 5 µM, hits give high values, 100% = proteasome inhibitor MG132 effect.
On to `O=C(Nc1ccccc1N1CCOCC1)c1csc2c1CCCC2`, for which the reporter increase is -0.73% (inactive). For `O=C(Nc1ccccc1)Nc1nc2ccccc2s1`, the reporter increase is 12.1% (active). In the case of `CC(C)(C)n1nnnc1C(c1cccs1)N(Cc1cccnc1)CC1CCCO1` (stereo not given) it was 4.79% (inactive); in that of `COC(=O)c1sc(SC)c(S(=O)(=O)C(C)C)c1N/N=C(\C#N)S(=O)(=O)c1ccccn1`, 2.36% (inactive). In the case of `Cn1c(NC(=O)c2ccc3c(c2)OCO3)cc(=O)n(C)c1=O` it was -1.07% (inactive); in that of `CCC(=O)Nc1cccc(NC(=O)c2cccnc2)c1`, 14.3% (active).

In the case of `O=C(CSc1nnc(SCc2ccc(F)cc2)s1)Nc1ccc(C(=O)O)cc1`, the reporter increase was -1.55% (inactive). Turning to `COc1ccc(Cl)cc1NC(=O)CCN1CCOCC1`, the reporter increase is -3.24% (inactive). As for `CC(=O)Nc1ccc(NC(=S)NC(=O)/C=C/c2ccccc2)cc1`, the figure is -3.02% (inactive); as for `CC(C)c1cc(CN2CCOCC2)cc(C(C)C)c1O`, 1.64% (inactive); as for `Cc1ccc(C(=O)NNc2ncnc3ccccc23)cc1`, -1.2% (inactive). In the case of `CC(=O)NC(=S)Nc1ccc(NC(=S)NC(=O)c2ccc([N+](=O)[O-])cc2)cc1` it was 1.61% (inactive).

`O=C(NNc1cc(Cl)cc(Cl)c1)c1c(F)cccc1Cl`: the reporter increase was 9.07% (active). As for `Cc1ccc(NC(=S)NC(=O)c2ccc(-c3ccccc3)cc2)c(C)c1`, the figure is 1.11% (inactive).

For the compound `COC(=O)c1cccc([N+](=O)[O-])c1CS(=O)(=O)c1ccc(C)cc1`, the reporter increase was 1.24% (inactive). As for `COc1ccc(NC(=O)c2cn(-c3ccccc3)nc2SC)cc1`, the figure is -2.29% (inactive); as for `COc1ccc(-c2nn(C)c(=O)c3ccccc23)cc1CNC(=O)C1CCCCC1`, 0.26% (inactive); as for `Cc1cc(C)c2c(n1)nn1c(N3CCOCC3)cc(C)nc21`, -0.28% (inactive). As for `CCCCNC(=S)N/N=C1\CCCCc2ccccc21`, the figure is 9.73% (active); as for `Cc1c(S(=O)(=O)NCc2ccccc2)c(=O)n(C)c(=O)n1C`, -0.22% (inactive). As for `Cn1nccc1NS(=O)(=O)c1ccc(F)cc1`, the figure is 0.03% (inactive); as for `C=CCc1ccc(OCCOc2cccc(/C=N/n3cnnc3)c2)c(OC)c1`, 0.6% (inactive). As for `Cc1cccc(N2CCN(Cc3nc(C4CC4)no3)CC2)n1`, the reporter increase is -3.23% (inactive).

As for `COc1ccc(Nc2ncc(C(=O)N3CCN(c4ccccc4OC)CC3)c3ccccc23)cc1`, the reporter increase is 8.82% (active). As for `CCCCCOC(=O)NCCOC(=O)Nc1ccc(C(=O)OCC)cc1`, the figure is 3.09% (inactive); as for `CCOC(=O)C1CCN(C(c2cc3cc(C)cc(C)c3[nH]c2=O)c2nnnn2C2CCCCC2)CC1` (stereo not given), 1.1% (inactive); as for `CC(C)COC(=O)n1c(=O)oc2ccc(S(=O)(=O)N3CCCCC3)cc21`, -1.87% (inactive).

In the case of `O=C(N/N=C\c1cc(Br)c(Br)o1)C1COc2ccccc2O1` (stereo not given), the reporter increase is 3.79% (inactive). Turning to `COc1ccc(CNC(=O)CCC(=O)Nc2nnc(C(C)C)s2)cc1`, the reporter increase is 0.8% (inactive). In the case of `COc1ccccc1NC(=O)C1=C(C)Nc2nc3ccccc3n2C1c1cccs1` (stereo not given) it was 5.69% (inactive); in that of `O=S(=O)(NCc1ccccn1)c1ccc(Br)s1`, 9.46% (active). As for `Cc1ccc2c(Cl)c(C(=O)Nc3nn[nH]n3)sc2c1`, the figure is -0.87% (inactive); as for `O=C1CC2(CC(c3ccc(Cl)cc3)=NO2)C(=O)N1c1ccccc1` (stereo not given), 0.07% (inactive). Consider `CCOC(=O)c1sc2nc(SC)nc(-c3ccccc3)c2c1N`, for which the reporter increase is 0.82% (inactive). In the case of `COc1ccccc1C(=O)n1nc(-c2ccccc2)nc1N` it was 0.74% (inactive); in that of `Cc1cccc(NC(=O)CSc2nnc(CCCCCNC(=O)OC(C)(C)C)o2)c1C`, -2.16% (inactive). In the case of `Cc1ccccc1CSc1nnc(CCCCCNC(=O)OC(C)(C)C)o1` it was 15.4% (active). In the case of `CS(=O)(=O)c1ccc2nnn(OCC(=O)Nc3cccc(C#N)c3)c2c1` it was 0.86% (inactive); in that of `CCN(CC)CCn1cnc2c1c(=O)n(CCOC(=O)c1cc(OC)c(OC)c(OC)c1)c(=O)n2C`, -2.15% (inactive); in that of `COC(=O)c1sc(NC(=S)NC(=O)c2ccc(C)cc2)nc1C`, -0.57% (inactive). In the case of `CSc1nc2sc3c(c2c(=O)[nH]1)CCc1ccccc1-3`, the reporter increase was -0.01% (inactive). On to `Cc1nnsc1C(=O)NCc1c(F)cccc1Cl`, for which the reporter increase was -2.45% (inactive).

`CC1(C)CC(N2CCN(C(c3ccccc3)c3ccccc3)CC2)=CC(=[N+]2CCCCC2)C1`: the reporter increase is -0.62% (inactive). As for `CC(C)(C)c1ccc(C(=O)NCc2nnc(SCC(=O)N3CCCc4ccccc43)n2-c2ccccc2)cc1`, the figure is 9.34% (active). In the case of `CC(C)NS(=O)(=O)c1ccc(NC(=O)C2CCCCC2)cc1` it was -3.05% (inactive).

Take `COc1ccccc1N(C)S(=O)(=O)c1ccc(C(=O)NC2CCCCCC2)cc1`: the reporter increase was 1.14% (inactive). In the case of `NC1=NC(=O)C(Cc2cccc(Cl)c2Cl)S1` (stereo not given) it was 9.04% (active).

On to `CC(C)CNC(=O)C(=O)NCc1ccccc1`, for which the reporter increase is -2.69% (inactive). On to `Cc1ccc(N=C2NC(=O)c3cccc([N+](=O)[O-])c32)cc1`, for which the reporter increase is 8.82% (active). In the case of `Cc1cc(C)c2c(n1)nn1c(-n3ccnc3)cc(C)nc21` it was 2.99% (inactive); in that of `NS(=O)(=O)c1ccc(NC(=O)COC(=O)c2ccc(Cl)nc2)cc1`, -1.21% (inactive); in that of `Cn1c(=O)c(=O)n(C)c2cc(S(=O)(=O)NCCN3CCN(c4ccccc4F)CC3)ccc21`, 3.58% (inactive). As for `CCOC(=O)COc1nc(C)cc(C(F)(F)F)c1C#N`, the figure is 8.86% (active). As for `Cc1ccc(N2C(=O)CC(N3CCSCC3)C2=O)c(C)c1` (stereo not given), the figure is -2.9% (inactive). For the compound `COc1cc2nc(Cl)nc(NCCO)c2cc1OC`, the reporter increase was -0.52% (inactive). In the case of `Cc1ccc2c(N)c(C(=O)c3ccccc3)sc2n1` it was 3.2% (inactive); in that of `COc1ccc(/C=N/Nc2nc3ccccc3o2)cc1OC`, 4.92% (inactive). With `CCOc1ccc(N2C(=O)CC(N(CCc3ccc(OC)c(OC)c3)C(=S)Nc3ccccc3)C2=O)cc1` (stereo not given), the reporter increase is 10.8% (active). As for `CC(=O)Nc1ccc(/C=C/C(=O)c2ccccc2)cc1`, the figure is 1.71% (inactive); as for `C=CCOc1ccc(Cl)cc1CNCCCN1CCOCC1`, -1.69% (inactive); as for `CCOC(=O)c1cc(Sc2ccccc2N)cc(C(=O)OCC)n1`, -2.91% (inactive). In the case of `CC(=O)c1cc(C#N)c(SCC(=O)C(C)(C)C)nc1C` it was 0.58% (inactive). For `O=C(/C=C/Sc1ncn[nH]1)c1ccc(Cl)cc1`, the reporter increase was 9.14% (active).

Take `CCCCOC(=O)c1ccc(NC(c2ccc(C)cc2)P(=O)(OC)OC)cc1` (stereo not given): the reporter increase was 8.49% (inactive). In the case of `CCOc1ccc(NC(=S)NC(=O)/C=C/c2ccc(OC)cc2)c([N+](=O)[O-])c1` it was 9.57% (active).
